Results filed as inconclusive are left out. A number with no mark means an inactive call. Active and inactive are the calls of the source. The call rests on the fitted dose curve; in most records, active means well fitted inhibition curve with a large enough effect; inconclusive means small, poorly fitted or top-dose-only effect; inactive means flat fitted curve, though single readings scatter.
system: ATS189; test: qHTS profiling for inhibitors of Plasmodium falciparum proliferation (AID 504749); further: nearly all actives have a fitted effect of over 60% in size;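 on activity, negative = inhibition: 0% = DMSO vehicle and full inhibition = artemisinin control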; details: P. falciparum in erythrocytes, SYBR Green DNA, 72 h; series mostly up to 28.7 µM; activity, negative = inhibition: at the top concentration
Summary of the method: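 SYBR Green fluorescence of parasite DNA, read after lysis and overnight dark incubation, measured growth over 72 h in erythrocyte culture at 0.3% parasitemia and 2.5% hematocrit. Data normalised to DMSO and 0.29 uM artemisinin, with plate-drift correction.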
Potency means the concentration at half of the fitted maximal effect.

Compound	activity, negative = inhibition [%]	Potency
Cc1cc(C(C#N)c2ccc(Cl)cc2)c(Cl)cc1NC(=O)c1cc(I)cc(I)c1O (stereo unspecified)	-4.47	
CC(C(O)c1ccc(O)cc1)N1CCC(Cc2ccccc2)CC1 (stereo unspecified)		11.2 µM (active)
CC1=C(CC(=O)O)c2cc(F)ccc2/C1=C\c1ccc(S(C)=O)cc1 (stereo unspecified)	9.56	
CNC(=O)Oc1ccc2c(c1)[C@]1(C)CCN(C)[C@@H]1N2C		2.24 µM (active)
Nc1ccc(S(=O)(=O)Nc2nccs2)cc1	4.29	
Cc1ccc2nc(N)[nH]c(=O)c2c1Sc1ccncc1		8.91 µM (active)
CC(C)(C)C(=O)C(Oc1ccc(Cl)cc1)n1ccnc1 (stereo unspecified)		8.91 µM (active)
CCOC(=O)c1ccc(O)cc1	3.17	
O=S(=O)(O)c1cc(I)c(O)c2ncccc12	1.24	
NC1CCN(c2cccc(Cl)n2)CC1	-9.6	
Cc1ccc(C(C)C)cc2c(C)ccc1-2	-15.5	
COC(=O)C1=C(C)NC(C)=C(C(=O)OC)C1c1ccccc1[N+](=O)[O-]	16.7	
CC(C)(C)NCC(O)COc1ccc(NC(=O)NC2CCCCC2)cc1 (stereo unspecified)	1.38	
CC(CN1c2ccccc2Sc2ccccc21)N(C)C (stereo unspecified)	12.7	
CCCCOC(=O)c1ccc(O)cc1	12.5	
OCc1cc(C(O)CNCCCCCCOCCCCc2ccccc2)ccc1O (stereo unspecified)	-3.05	
CC[C@@]1(c2ccccc2)NC(=O)N(C)C1=O	6.02	
CCCCCCCCCCCCCCCC(=O)NCCO	22.1	
Cc1cc(N)c2ccccc2[n+]1CCCCCCCCCC[n+]1c(C)cc(N)c2ccccc21		0.316 µM (active)
O=C1NS(=O)(=O)c2ccccc21	-2.74	
CN1CCN(C2Cc3ccccc3Sc3ccc(Cl)cc32)CC1 (stereo unspecified)	-22.5	

Source: PubChem BioAssay (NCATS)
